# Reference: ChEMBL document CHEMBL3433997, “St. Jude Leishmania screening dataset” (2016)
# Key:
# Format in all cases: functional
# [1] = molecular target: Solute carrier family 2, facilitated glucose transporter member 1 (Homo sapiens) (UniProt P11166); assay: ST_JUDE_LEISH: Cytotoxicity at 2uM final concentration against transgenic Leishmania Mexicana promastigotes LmGLUT1 that are glucose transport deficient and complemented with the human glucose transporter GLUT1. Activity is measured by DNA content using SYBR green in vitro
# Chain of Solute carrier family 2, facilitated glucose transporter member 1 (Homo sapiens) (P11166 whole entry): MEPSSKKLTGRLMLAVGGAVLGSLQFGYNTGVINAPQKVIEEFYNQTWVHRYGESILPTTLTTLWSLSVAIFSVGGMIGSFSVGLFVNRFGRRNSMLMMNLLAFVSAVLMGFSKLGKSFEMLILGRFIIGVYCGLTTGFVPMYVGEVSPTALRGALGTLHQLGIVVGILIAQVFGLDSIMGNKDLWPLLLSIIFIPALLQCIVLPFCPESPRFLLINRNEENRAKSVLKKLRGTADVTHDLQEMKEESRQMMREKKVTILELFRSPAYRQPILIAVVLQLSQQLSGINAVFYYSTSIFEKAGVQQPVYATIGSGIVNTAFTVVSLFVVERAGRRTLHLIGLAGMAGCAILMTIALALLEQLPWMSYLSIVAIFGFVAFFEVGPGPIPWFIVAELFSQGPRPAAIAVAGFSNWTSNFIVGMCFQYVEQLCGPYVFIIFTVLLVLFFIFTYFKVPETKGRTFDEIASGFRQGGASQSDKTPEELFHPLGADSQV
# [2] = molecular target: Hexose transporter 1 (Plasmodium falciparum) (UniProt O97467); assay: ST_JUDE_LEISH: Cytotoxicity at 2uM final concentration against transgenic Leishmania Mexicana promastigotes LmPfHT that are glucose transport deficient and complemented with the Plasmodium falciparum hexose transporter. Activity is measured by DNA content using SYBR green in vitro
# [3] = molecular target: Glucose transporter (Leishmania mexicana) (UniProt O61059); assay: ST_JUDE_LEISH: Cytotoxicity at 2uM final concentration against transgenic Leishmania Mexicana promastigotes LmGT2 that are glucose transport deficient and complemented with the L. Mexicana glucose transporter 2. Activity is measured by DNA content using SYBR green in vitro
SMILES,inhibition [1],inhibition [2],inhibition [3]
C=CCOC(=O)N1CCC(CNCc2ccc(-c3cccc(-c4nc5cccc(C)c5[nH]4)c3)cc2)C1 (stereo not drawn),-0.46%,-0.4%,-2.77%
CCOc1cc(/C=N/Nc2nc3ccccc3[nH]2)ccc1OCc1ccc([N+](=O)[O-])cc1,5.62%,4.53%,4.41%
Cc1nc(C)c(-c2ccc(Oc3ccc([S+](C)[O-])cc3)cc2)c(O)c1Br (stereo not drawn),3.66%,3.7%,3.99%
CCC[C@@H]([C@@H](CC1CCCCC1)C(=O)N[C@H](C(=O)Nc1nccs1)C(C)(C)SCCNC(=O)OCC)N(O)C=O,3.35%,4.46%,4.28%
OCC1CCN(Cc2cccc(-c3ccc(-c4nc5cc(C(F)(F)F)ccc5[nH]4)cc3)c2)CC1,1.05%,0.48%,1.4%
O=C(Nc1cccc(-c2nn3ccccc3c2-c2ccnc(Nc3cccc(F)c3)n2)c1)c1c(F)ccc(F)c1Cl,9.38%,10.4%,6.24%
Cc1cccc(CNc2nc(C)cc(N[C@@H](Cc3ccccc3)C(=O)NCc3cccc(F)c3)n2)c1,6.42%,6.57%,2.83%
COc1ccc2nccc([C@@H](O)CN3CCC(NCC4COc5ccccc5O4)CC3)c2c1 (stereo partly drawn),7.53%,8.69%,1.37%
CC(Cc1ccc(C(=O)Nc2ccc(CC(C)NCCc3cccc(Cl)c3)cc2)cc1)NCCc1ccc(C(F)(F)F)cc1 (stereo not drawn),56.4%,37.1%,48.1%
O=C(Nc1cccc(-c2ccc(-c3nc4cc(F)ccc4[nH]3)s2)c1)c1ccncc1,6.59%,5.83%,3.32%
CON=Cc1sc(CNCCCN=c2cc(O)c3ccccc3[nH]2)c(C)c1Br,4.13%,4.13%,3.41%
